Measured values: the supplement of paper PMC13380429

Key:
[1] = tested on: Vero E6 infected with SARS-CoV-2; assay: morphology score (similarity to uninfected cells); higher = more like uninfected cells; settings: 24 h
[2] = tested on: Vero E6 infected with SARS-CoV-2; assay: SARS-CoV-2 infection rate relative to infected DMSO; higher = more infection, active = 60 or less; settings: 24 h

SMILES	morphology score [1]	SARS-CoV-2 infection rate [2]
O=C(CCCCCCC(=O)Nc1ccccc1)NO [vorinostat] (0.833333 µM)	0.00344	118% (inactive)
Nc1nc(-c2nn(Cc3ccccc3F)c3ncccc23)ncc1C1CC1 (0.833333 µM)	-0.057	102% (inactive)
NC(=O)NC(=O)Cc1ccccc1 [phenacemide] (10 µM)	0.0778	114% (inactive)
Cn1nc(C(C)(C)C)cc1C(=O)N[C@@H](Cc1cccc(Cl)c1)C(=O)NCC#N [cathepsin-inhibitor-1] (10 µM)	0.186	97.5% (inactive)
Cc1cn2c(N)c(Cl)cc(C(=O)NCC3CCN(CC(C)C)CC3)c2n1 (10 µM)	0.221	103% (inactive)
Cc1cc(=O)n(-c2ccccc2)n1C [phenazone] (10 µM)	-0.0495	108% (inactive)
COc1cccc(OC)c1-c1ccc(C[C@H](NC(=O)c2c(Cl)cccc2Cl)C(=O)O)cc1 (10 µM)	-0.141	102% (inactive)
Cc1ncc(CO)c(/C=N/NC(=O)c2ccncc2)c1O [pyridoxal-isonicotinoyl-hydrazone] (10 µM)	-0.0797	100% (inactive)
O=c1ccn([C@@H]2O[C@H](COP(=O)(O)OP(=O)(O)OP(=O)(O)O)[C@@H](O)[C@H]2O)c(=O)[nH]1 (10 µM)	0.267	97% (inactive)
N=C(C[C@@H](O)COc1ccccc1-c1ccccc1)N1CCCCC1 (10 µM)	0.0845	104% (inactive)
O=C(CC1NCCCC1O)Cn1cnc2cc(Br)c(Cl)cc2c1=O (centres undefined) [halofuginone] (0.833333 µM)	-0.082	99.5% (inactive)
C[C@@H](O)[C@H]1C(=O)N2C(C(=O)[O-])=C(SC3Cn4cnc[n+]4C3)[C@H](C)[C@H]12 (some centres undefined) [biapenem] (10 µM)	-0.0332	99.5% (inactive)
